Measurements reported in PubChem BioAssay (NCI).
“And” between values parts separate entries of the source, which are not always exact repeats. Equal values may be shown once. This is part of a sample that, as a whole, favours compounds with a hit. Of some 83,000 tested, about 20% had one in any assay.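 Note: values are percent growth. 100 is the growth of untreated cells, values between 100 and 0 indicate rising inhibition; between -100 and 0 indicates cell death.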 The source made the active and inactive calls. How the source made its calls: active means growth percent below 10; inactive means the rest. Where a SMILES comes first, the peptide text is derived from it. The star is where a group is joined. Trt = c1ccc(C(c2ccccc2)(c2ccccc2)*)cc1; Cbz = O=C(OCc1ccccc1)*

test system: COLO 205 colon; experiment: NCI-60 one-dose screen, 48 h (100 = growth as untreated, 0 = no growth, -100 = all killed); settings: 10 µM unless noted

Row | SMILES | growth
1 | O=C(/C=C/c1cccc(Cl)c1)c1ccccc1 | 115% (inactive) and 105% (inactive)
2 | O=C(Nc1cccc(Br)c1)Oc1ccc(Cl)c2cccnc12 | 55.8% [100 µM] (inactive)
3 | CN(C)c1ccc(/C=N/N=C(\C#N)[S][Sn]([Cl])([c]2ccccc2)[c]2ccccc2)cc1 | -51.6% (active)
4 | O=C1N[C@H]2[C@H](CS[C@H]2CCCCC(=O)N(CCP(c2ccccc2)c2ccccc2)CCP(c2ccccc2)c2ccccc2)N1 | 29.9% (inactive)
5 | NC(=S)N/N=C\c1nccc2c(C(F)(F)C(F)(F)C(F)(F)F)cccc12 | 16.5% (inactive)
6 | O=C1c2ccccc2C(=O)c2sc(Nc3cccc(Cl)c3)nc21 | 84.7% (inactive)
7 | O[C@H]1[C@H]2c3cc4c(cc3CN3CCC(=C[C@@H]1O)[C@H]23)OCO4 | 9.67% (active)
8 | CCCCCCCCCCCCCCCCOP(=O)([O-])OCC[N+](C)(C)C | 10.6% (inactive)
9 | Nc1ncnc2c1ncn2C1OC(CO)C(O)C1O (stereo not drawn) | 121% (inactive) and 100% (inactive)
10 | CCOc1ccc(-c2nc3ccc(-c4nc5ccc(N6CCN(C)CC6)cc5[nH]4)cc3[nH]2)cc1 | -96.5% (active)
11 | O=C(/C=C\c1cc(Br)ccc1O)/C=C/c1cc(Br)ccc1O | -70.6% (active)
12 | CCC(=O)Sc1ccccc1C(=O)Nc1ccc(Cl)cc1 | 84.7% (inactive)
13 | Oc1c(Br)c(Br)c(O)c(Br)c1Br | -34.4% (active)
14 | COc1ccccc1OC(=O)Oc1ccccc1OC | 123% (inactive) and 104% (inactive)
15 | O=C1c2cccnc2-c2nccc3c2c1nc1cc(Br)ccc13 | -85.6% (active) and -85% (active)
16 | Nc1ccc(SSc2ccc(N)cc2)cc1 | 106% (inactive)
17 | Cc1ccc2nc(C[n+]3ccc4ccccc4c3)ccc2c1 | 27.3% (inactive)

Row | SMILES | growth
18 | CN(C)CCOc1ccc2c(c1)C(=O)/C(=C\c1ncc([N+](=O)[O-])n1C)C2 | -91.9% (active)
19 | N#CSCc1c(Cl)cccc1Cl | 49.6% (inactive)
20 | C[N+](C)=c1ccc2nc3c(cc(NCCCNc4cc5oc6cc(=[N+](C)C)ccc-6nc5c5ccccc45)c4ccccc43)oc-2c1 | -64.9% (active)
21 | COC(=O)C(CSC(c1ccccc1)(c1ccccc1)c1ccccc1)NC(=O)C(CC(N)=O)NC(=O)OCc1ccccc1 (stereo not drawn) (Cbz-Asn-Cys(Trt)-OMe; configuration not given here) | -50.8% (active)
22 | S=C(N/N=C/c1ccccn1)Nc1ccccn1 | 9.1% (active)
23 | O=C(/C=C\c1ccccc1)N1c2ccccc2CC1c1c[nH]c2ccccc12 (stereo not drawn) | 56.6% (inactive)
24 | CC(=Nc1ccc(N(C)C)cc1)c1ccccc1 | 13.2% (inactive)
25 | Cc1cc(N)c2ccccc2[n+]1CCCCCCCCCC[n+]1c(C)cc(N)c2ccccc21 | -50.2% (active) and -45.7% (active)
26 | N[C@H](C(=O)O)[C@@H]1CC(Cl)=NO1 | 33.5% [20 µM] (inactive)
27 | Cc1c2ccccc2c(C)c2c1ccc1ccccc12 | 94.6% (inactive)
28 | O=C(O)c1ccc2c3c(ncnc13)-c1ccccc1C2=O | 54.7% (inactive)
29 | CCC(c1cccc(O)c1)C(CC)c1cccc(O)c1 (stereo not drawn) | 61.9% (inactive)
30 | Cc1ccnc2c1ccc1c(C)ccnc12 | 4.27% (active)
31 | N#CSCC(=O)c1ccc(Cl)cc1 | 90.3% (inactive)
32 | NC(N)=N/N=C/c1ccc([N+](=O)[O-])o1 | 3.2% (active)
33 | Oc1c(Cl)c2ccccc2c2ccccc12 | 113% (inactive)
